Test systems include BT-549 breast; MDA-MB-435 melanoma; SW-620 colon; MCF7 breast; HCT-116 colon; HCC-2998 colon; KM12 colon.
Common to all, as to assay: NCI-60 one-dose screen, 48 h (100 = growth as untreated, 0 = no growth, -100 = all killed)
Settings in all cases: 10 µM

Compounds without any hit were thinned out: in the full panel of roughly 83,000, 20% have a hit.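 48-hour exposure, single concentration, 96-well plates; percent growth endpoint where 0 means no net growth. Active: below 10.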 Unmarked numbers belong to inactive results. The source made the active and inactive calls.

For `N=c1nc(N)ncn1-c1ccccc1`, the growth in the assay with BT-549 breast is 107%; in the assay on MDA-MB-435 melanoma it was 107%; in the assay on SW-620 colon it was 107%; in the assay with MCF7 breast, 92.4%; in the assay with HCT-116 colon it was 97.4%; in the assay on HCC-2998 colon, 101%. In the assay on KM12 colon, the growth was 108%.
Consider `Cc1cc2c(C)c3cc(C)c(N)cc3nc2cc1N`, for which the growth in the assay on BT-549 breast was 57.8%; with MDA-MB-435 melanoma, 12%; in the assay on SW-620 colon, 4.58% (active); in the assay on MCF7 breast, -4.55% (active); in the assay on HCT-116 colon, -9.81% (active); with HCC-2998 colon, 28.3%. Further, in the assay with KM12 colon, the growth is 9.44% (active).
`O=S(=O)(NCCNc1nccc(-c2c(-c3ccc(F)cc3)nc3sccn23)n1)c1ccc2ccccc2c1`: the growth with BT-549 breast is 92.5%; in the assay on MDA-MB-435 melanoma it was 56.4%; in the assay on SW-620 colon, 97.5%; in the assay on MCF7 breast, 38.2%; with HCT-116 colon, 61.8%; with HCC-2998 colon, 82.6%. Further, the growth in the assay with KM12 colon is 75.6%.
For the compound `O=C1Nc2ccccc2C1=NC1CCCCC1`, the growth was 96.1% with BT-549 breast; 106% in the assay on MDA-MB-435 melanoma; 105% with SW-620 colon; 98% with MCF7 breast; 105% in the assay with HCT-116 colon; 107% in the assay with HCC-2998 colon. For the same compound, the growth in the assay with KM12 colon is 95.9%.
With `COc1cc(/C=C/C(=O)c2ccc(Cl)cc2)ccc1OS(=O)(=O)c1ccc(C)cc1`, the growth is 134% in the assay on BT-549 breast; 81.2% in the assay on MDA-MB-435 melanoma; 6.82% (active) in the assay on SW-620 colon; 11.2% in the assay with MCF7 breast; 12.9% in the assay with HCT-116 colon; 112% in the assay on HCC-2998 colon. In addition, the growth in the assay on KM12 colon was 81.2%.
With `C/C(=N\Nc1nc2ccccc2s1)c1ccncn1`, the growth is 46.3% in the assay on BT-549 breast; 46.2% in the assay on MDA-MB-435 melanoma; 31.2% with SW-620 colon; 4.99% (active) in the assay with MCF7 breast; 5.21% (active) with HCT-116 colon; 46.3% with HCC-2998 colon. Also, the growth in the assay with KM12 colon is 39.1%.
Consider `Cc1cccc(C)c1NC(=O)c1sc2nc3c(cc2c1N)C(=O)CCC3`, for which the growth with BT-549 breast is 90.7%; in the assay with MDA-MB-435 melanoma, 13%; in the assay with SW-620 colon it was 72.2%; in the assay with MCF7 breast, 54.6%; in the assay on HCT-116 colon, 90.6%; in the assay on HCC-2998 colon it was 72.5%. In addition, the growth in the assay with KM12 colon was 56.3%.
Consider `Nc1nc(N=Nc2ccc(O)cc2)cc(=O)[nH]1`, for which the growth with BT-549 breast is 95.5%; in the assay with MDA-MB-435 melanoma, 98.3%; with SW-620 colon, 104%; with MCF7 breast it was 101%; with HCT-116 colon, 112%; in the assay on HCC-2998 colon it was 106%. In addition, in the assay on KM12 colon, the growth is 111%.
For `Cc1cc(Nc2ccc(Cl)cc2)nc(NCCCNc2ccnc3cc(Cl)ccc23)n1`, the growth in the assay on BT-549 breast was -86.7% (active); with MDA-MB-435 melanoma it was -88.6% (active); with SW-620 colon, -67.4% (active); in the assay with MCF7 breast, -100% (active); with HCT-116 colon, -97.4% (active); in the assay with HCC-2998 colon, -88.9% (active). In addition, the growth in the assay on KM12 colon is -33.4% (active).
On to `COc1cc(NC(=O)CSc2nc3ccccc3c(=O)n2CCc2ccccc2)cc(OC)c1OC`, for which the growth was -4.65% (active) in the assay with BT-549 breast; 32.1% in the assay on MDA-MB-435 melanoma; 48.6% in the assay on SW-620 colon; 51% in the assay with MCF7 breast; -0.608% (active) in the assay with HCT-116 colon; 35% in the assay with HCC-2998 colon. Besides, in the assay on KM12 colon, the growth was 7.82% (active).
As for `Cn1c([N+](=O)[O-])cnc1/C=C1\Oc2ccc(Cl)cc2C1=O`, the growth with BT-549 breast was -35.7% (active); with MDA-MB-435 melanoma, -62.7% (active); in the assay with SW-620 colon, -61.6% (active); in the assay with MCF7 breast, 1.32% (active); in the assay on HCT-116 colon, -46.6% (active); in the assay with HCC-2998 colon it was -58.6% (active). Besides, the growth in the assay with KM12 colon is -37% (active).
`COc1cc(Nc2ccnc(NCCNc3ccnc4cc(Cl)ccc34)n2)cc(OC)c1`: the growth in the assay with BT-549 breast was 51.4%; in the assay with MDA-MB-435 melanoma, -50.7% (active); in the assay with SW-620 colon it was 19.9%; in the assay with MCF7 breast, 8.25% (active); in the assay with HCT-116 colon, -20.2% (active); in the assay with HCC-2998 colon, 29.7%. In the assay with KM12 colon, the growth is 55.3%.
Regarding `O=c1c2ccccc2nc(SCCN2CCCCC2)n1CCc1ccccc1`, the growth in the assay with BT-549 breast was 86.3%; in the assay on MDA-MB-435 melanoma, 95.9%; in the assay on SW-620 colon, 89.9%; with MCF7 breast, 63.3%; in the assay on HCT-116 colon, 74%; in the assay on HCC-2998 colon, 97.9%. Further, in the assay on KM12 colon, the growth was 94.2%.
`COc1cc(-c2cc(/C=C3\C(=O)Nc4cc(Cl)ccc43)[nH]n2)cc(OC)c1OC`: the growth is 47.6% in the assay on BT-549 breast; -0.685% (active) in the assay with MDA-MB-435 melanoma; 41.4% in the assay on SW-620 colon; -4.15% (active) in the assay with MCF7 breast; 14.2% with HCT-116 colon; 70% with HCC-2998 colon. Besides, the growth in the assay on KM12 colon is 9.09% (active).
As for `N#Cc1ncc(-c2ccc(C(F)(F)F)cc2)c(NCc2cc(C(F)(F)F)cc(C(F)(F)F)c2)n1`, the growth in the assay with BT-549 breast was 21.8%; with MDA-MB-435 melanoma it was 12.2%; with SW-620 colon it was 14.5%; in the assay on MCF7 breast, 8.58% (active); with HCT-116 colon it was 7.85% (active); with HCC-2998 colon it was 45%. The growth in the assay on KM12 colon was 10.2%.

The values are drawn from PubChem BioAssay (NCI).
